MPTP inh – mitochondrial permeability transition pore inhibitors, primary screen, biochemical, isolated mouse mitochondria, absorbance. Ca2+ swelling absorbance, 30 min. inhibition, % at 10 µM. 360,000 compounds, 1.4% hits. AID 602449, 2012;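 active = inhibition of 50% or more, scaled per plate between neutral and stimulator controls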;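 also: 0% = DMSO wells given calcium and 100% = 1 mM EGTA wells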
KLK7 zymogen act – proKLK7 zymogen activators, primary screen, biochemical, fluorescence intensity; purified proKLK7, EDANS-DABCYL substrate fluorescence; 100% is mature enzyme control, 0% vehicle; AID 652039, 2013; activation, % at 7 µM; 370,000 compounds, 0.9% hits; Kallikrein-7 (Homo sapiens), P49862;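 active = activation above the mean of all tested compounds plus 3 SD, computed per campaign excluding outliers beyond control limits, cut at about 13% in these data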
Target sequence (P49862 whole entry, looked up): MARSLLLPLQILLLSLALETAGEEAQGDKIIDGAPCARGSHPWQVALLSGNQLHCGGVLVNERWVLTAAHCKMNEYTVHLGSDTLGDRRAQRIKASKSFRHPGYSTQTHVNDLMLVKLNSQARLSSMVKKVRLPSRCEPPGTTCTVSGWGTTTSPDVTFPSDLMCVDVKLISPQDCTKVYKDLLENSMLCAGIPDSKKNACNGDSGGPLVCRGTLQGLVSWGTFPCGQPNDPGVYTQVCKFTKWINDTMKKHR
ADAM10 inh – human ADAM10 inhibitors, primary screen, biochemical, QFRET, HTS; inhibition, % at 7 µM; recombinant ADAM10, EDANS/DABCYL FRET peptide cleavage, 3 h; Disintegrin and metalloproteinase domain-containing protein 10 (Homo sapiens), O14672; 370,000 compounds, 0.62% hits;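 active = inhibition above a per-campaign cutoff equal to the mean of compounds falling between control-based bounds plus 3 SD, cut at about 20% in these data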;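 also: 0% = DMSO wells while the 100% control is not disclosed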
ADAM17 inh – ADAM17 inhibitors, primary screen, biochemical, QFRET. AID 720648, 2013. inhibition, % at 6.95 µM. recombinant ADAM17, EDANS/DABCYL FRET peptide cleavage. 370,000 compounds, 0.83% hits;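 active = inhibition above the mean of compounds lying between control limits plus 3 SD, set per campaign, cut at about 8.5% in these data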;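 also: 0% = DMSO-only wells as the low control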
rCAG RNA binder – binders of r(CAG) RNA repeats, primary screen, biochemical, fluorescence | 370,000 compounds, 1.3% hits | inhibition, % at 3 µM | r(CAG) RNA repeat, TO-PRO-1 dye displacement fluorescence | AID 651821, 2012;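 active = inhibition above the plate cutoff, the mean of all test compounds on that plate plus 3 SD, cut at about 35% in these data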;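 also: 0% = DMSO alone and 100% = 100 µM mitoxantrone as full dye displacement; higher means more dye released from RNA so lower well fluorescence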
DSG3 Ab inh – inhibitors of pemphigus antibody binding to DSG3, primary screen, biochemical, bead-based, flow cytometry, scFv-GFP; DSG3-coupled beads, scFv-anti-DSG3-GFP binding; hits give low values; binding (percent of control), % at 10 µM; 310,000 compounds, 0.48% hits; AID 588358, 2011;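 active = binding more than 3 SD below its plate's average and above zero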;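 also: hits lower antibody fragment binding to DSG3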
rCAG bind conf – small molecules binding CAG repeat RNA – biochemical, fluorescence, confirmation; shares compounds with rCAG RNA binder; r(CAG) RNA repeat, TO-PRO-1 dye displacement fluorescence; inhibition, % at 3 µM; 4,300 compounds, 70% hits;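 active = inhibition above a per-plate cutoff, the mean inhibition of sample wells plus 3 SD, cut at about 35% in these data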;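 also: loss of TO-PRO-1 fluorescence as compound displaces dye from 1x1 AA loop RNA; 0% = DMSO only wells and 100% = 100 µM mitoxantrone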
DNA CAG counter – displacement of TO-PRO-1 from CAG DNA duplex, counter-screen for rCAG RNA repeat binder project, biochemical, fluorescence, TO-PRO-1 dye, d(CAG) DNA oligo | shares compounds with rCAG RNA binder | d(CAG) DNA oligo TO-PRO-1 dye displacement | inhibition, % at 3 µM | 4,300 compounds, 94% hits;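 active = inhibition above its plate's cutoff, the mean test-well inhibition plus 3 SD, cut at about 4.8% in these data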;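 also: 0% = DNA dye mix with DMSO and 100% = 100 µM mitoxantrone; hits displace the dye from DNA and so lower well fluorescence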
dCAG dye DR – inhibitors of DNA CAG/GTC TO-PRO-1 complex, dose response, counter-screen for rCAG RNA repeat binder project, biochemical, fluorescence, TO-PRO-1 dye. DNA CAG/GTC duplex TO-PRO-1 dye displacement fluorescence. shares compounds with rCAG RNA binder. IC50, µM. 250 compounds, 20% hits; in the data active = IC50 below about 10 µM
* marks the source's active call; other numbers are inactive results; i = inactive; ? = inconclusive; . = no result shown; ! = not confirmed by another sample. This is a sample that favours compounds with a hit; in the whole collection about 4.7% have one here.

SMILES	MPTP inh	KLK7 zymogen act	ADAM10 inh	ADAM17 inh	rCAG RNA binder	DSG3 Ab inh	rCAG bind conf	DNA CAG counter	others
CC(C#N)N1CCN(S(=O)(=O)c2ccc3c(c2)CCC3)CC1 (centres undefined)	-1	0	-4	2	1	104	.	.
Cc1ccc(-c2ccc(C(=O)Nc3ccccc3)o2)c2ccccc12	2	-131	-80	-28	10	100	.	.
Cc1ccc(NC(=O)C(Cc2ccccc2)NC(=O)OCc2ccccc2)cc1C (centres undefined)	1	0	-2	4	-1	102	.	.
Cc1c(C(=O)O)cccc1-c1ccc(/C=N/Nc2ccc(Br)cc2)o1	8	0	-26	-8	50*	103	64*	21*
Cc1ccc(C)c(OCC(=O)Nc2ccc(C(=O)O)cc2NC(=O)COc2cc(C)ccc2C)c1	3	1	2	1	74*	108	75*	40*
O=C1Nc2c(Cl)cc(Cl)cc2C12Nc1ccccc1S2 (centres undefined)	.	-33	-86	-37	41*	.	13	8.0*
CCn1c(SCC(=O)Nc2ccc3c(c2)c2ccccc2n3CC)nnc1-c1ccco1	11	0	6	0	35*	91	31	13*
CS(=O)(=O)C1=NSC2=NC(=O)/C(=C\c3cccn3-c3ccccc3Cl)C(=N)N21	15	0	-24	-4	83*	89	77*	39*
O=C(O)Cn1cc(/C=N/Nc2ccc([N+](=O)[O-])cn2)c2ccccc21	0	-1	-5	-4	37*	104	27	7.5*
CN1CCN(C2Cc3cc(F)ccc3Sc3ccc(Cl)cc32)CC1 (centres undefined)	-5	0	-1	0	-4	106	.	.
Cc1cc(C)c2c(n1)sc1c(O)cc(=O)[nH]c12	-2	0	-15	-6	15	102	.	.
O=C(O)c1ccc(COc2ccccc2/C=C2\NC(=O)N(Cc3ccccc3)C2=O)cc1	-1	0	2	0	43*	104	46*	11*
CCN(CC)CCNc1c2c(c(C#N)c3nc4ccccc4n13)CCCC2	0	11	-267	-56	-1	99	.	.
O=C(N/N=C/c1ccc(-c2ccc(Cl)c(C(=O)O)c2)o1)c1cc2c(ccc3ccccc32)o1	6	-2	-56	-24	52*	96	86*	61*
COc1ccc(CN(CCN2CCOCC2)C(=O)c2cccc(F)c2F)cc1OC	.	0	0	0	0	.	.	.
CCCCn1c(CN2CCN(c3cccc(Cl)c3)CC2)nc2c1c(=O)n(C)c(=O)n2C	36	0	7	4	3	104	.	.
CCOc1cc(/C=C2\SC(=N)N(c3nccs3)C2=O)ccc1OCCN1CCOCC1	0	0	7	-1	38*	102	37*	11*
Cc1ccc(/C=C2\SC(=S)N(C(Cc3ccccc3)C(=O)O)C2=O)cc1 (centres undefined)	3	0	-2	-1	42*	112	80*	37*
O=C(Cc1c[nH]c2ccccc12)Nc1ccc(Nc2ccncc2)cc1	.	0	4	1	11	.	.	.
COCCN(CC(=O)Nc1cccc(S(=O)(=O)N2CCCC2)c1)Cc1nc2ccccc2c(=O)[nH]1	0	0	-2	-5	7	?	.	.
CC(=O)NC1C(=O)N(CCN2CCOCC2)c2ccc(Br)cc21 (centres undefined)	-1	0	-6	-2	0	96	.	.
O=C(Nc1nnc(-c2cccs2)o1)c1cccc(Oc2ccccc2)c1	-17	0	17	7	38*	96	53*	15*
CN1CCN(NC(=O)c2cc(-c3cccc(Cl)c3)nc3ccccc23)CC1	2	0	-11	-3	-3	109	.	.
O=S1(=O)c2ccc(N3CCC[C@@H]3CO)cc2OCCCN1C1CC1	.	0	-12	-5	6	.	.	.
CC1=CN2C(=N)/C(=C/c3ccc([N+](=O)[O-])o3)C(=O)N=C2S1	6	0	-12	-5	53*	110	30	15*
SMILES	MPTP inh	KLK7 zymogen act	ADAM10 inh	ADAM17 inh	rCAG RNA binder	DSG3 Ab inh	rCAG bind conf	DNA CAG counter	others
C=CCN(C(=O)[C@@H](C1CC1)[C@@H](O)c1ccc(Cl)cc1)c1ccccc1	.	0	4	0	-1	.	.	.
CS(=O)(=O)c1ccc2nc(NC(=O)c3ccc(NS(=O)(=O)c4ccc(F)c(F)c4)cc3)sc2c1	5	-2	-17	-12	36*	104	66*	27*
COc1cccc(-c2n[nH]c(=S)n2Cc2ccco2)c1	0	-1	11	0	6	87	.	.
O=C(Nc1nnc(-c2ccc(Cl)cc2)o1)Nc1ccccc1Cl	-1	0	-1	1	2	99	.	.
Cc1cccc(CN2C(=O)N/C(=C/c3ccc(C)s3)C2=O)c1	0	0	2	3	6	119	.	.
COc1ccccc1OCC(=O)Nc1nnc(-c2ccco2)s1	-1	0	3	3	58*	100	8	3
COC(=O)c1c(-c2ccc(OC)cc2)c2c(c3c4cc(OC)ccc4n(C(=O)c4ccccc4)c13)C(=O)N(C)C2	.	2	-21	-1	17	.	.	.
CC(NNC(=S)N1CCCCCC1)c1ccc2ccccc2n1 (centres undefined)	-1	-1	-115	-25	1	.	.	.

Screening data from PubChem BioAssay.
